A selection: hits, their analogues and other compounds. The true share with any hit is near 15%.
SARS PLP yeast – inhibitors of SARS-CoV papain-like protease in yeast; S. cerevisiae expressing SARS-CoV PLpro, growth rescue; AID 485353; 330,000 tested, 0.19% active; Potency, µM (top dose mostly 32.9 µM), usual class: activators; calls by dose curve; also: nearly all actives have a fitted effect of over 55% in size
Pf growth 48h – inhibits P. falciparum growth in the first generation, 48 h | P. falciparum luciferase growth in erythrocytes, 48 h | Potency, µM (titrated, usually from 28.7 µM), actives largely listed as inhibitors | 310,000 tested, 5.9% active | AID 504832
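Parasite viability was followed by luminescence of a genomically integrated firefly luciferase. Cultures held 0.1% parasitemia at 2% hematocrit (final), incubated under 5% CO2 at 37 C.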
Pf growth 96h – inhibits malaria parasite growth, 96 h | AID 504834 | 320,000 tested, 6.9% active | Potency, µM (doses to about 28.7 µM), usual class: inhibitors | P. falciparum luciferase reporter growth, 96 h
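Readout is luminescence from an integrated firefly luciferase in P. falciparum. Red cells, 2% hematocrit and 0.05% parasitemia final, were cultured with compound through two parasite generations (96 hours) at 37 C, 5% CO2.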
HCMV inh – blocks human cytomegalovirus replication | 410,000 tested, 4.5% active | HFF cells, HCMV-luciferase reporter, 72 h; hits give low values | activity change, negative = inhibition, % at 57.5 µM; in the data active = activity change below about -60%; inconclusive = no clear call, values can overlap the other calls; inactive = above about -39%
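Human foreskin fibroblasts infected with luciferase-reporter HCMV at MOI 1 PFU/cell, compounds at two doses. Luciferase measured 72 h post infection; normalized to buffer-only basal and Salinomycin (10uM) controls.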
HCV inh – inhibitors of hepatitis C virus infection | Huh7.5.1 HCVcc-Cre infection, luciferase reporter, 44 h | 340,000 tested, 3.4% active | Potency, µM (series often up to 41.8 µM), actives largely listed as inhibitors
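Cells (1,000/well) were plated 4 h before compound, then infected with HCVcc-Cre virus (~0.5 moi). After 44 h further culture, infection was read as luciferase luminescence following a 15 min substrate incubation at room temperature.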
Sm TGR block – blocks Schistosoma mansoni thioredoxin glutathione reductase | Q962Y6 | purified TGR, DTNB reduction, TNB absorbance 405 nm | Potency, µM (titrated, usually from 114 µM), usual class: inhibitors | 360,000 tested, 3% active; also: nearly all actives have a fitted effect of over 60% in size
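TGR 20 nM + NADPH 100 uM (dispensed conc.), cpd preinc 15 min RT; start with NADPH (500 uM addition) then DTNB (15 mM addition). Kinetic TNB absorbance, 405 nm filter. Four-parameter Hill fit across titration.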
Large screens that a line does not name were inactive. Unless noted, calls follow the shape of the dose curve; as a rule, active = well fitted curve in the direction sought with a large enough effect; inconclusive = small, poorly fitted or top-dose-only effect, or another doubt; inactive = no such curve, though single readings can be large; an effect the other way counts as inactive or inconclusive.

CC1CCN(C(=O)Cn2nnc(-c3ccc(N)cc3)n2)CC1	none
CCCCc1nnc2c(N(C)S(=O)(=O)c3ccccc3)nc3ccccc3n12	Pf growth 48h inconclusive
COc1ccc(-c2noc(N3CCC(C(=O)N4CCN(c5cccc(OC)c5)CC4)CC3)n2)cc1	HCMV inh -84 (no result: SARS PLP yeast, Pf growth 48h, Pf growth 96h, HCV inh)
COC(=O)C1=C(c2ccc(-c3ccccc3)c(F)c2)C[C@@H]2CC[C@H]1N2C(=O)N1CCc2cc(OC)c(OC)cc2C1	Pf growth 48h 5.9µM, Pf growth 96h inconclusive, HCV inh inconclusive
COc1ccc(-c2nc(CC(=O)Nc3cccc(S(=O)(=O)NC4=NCCC4)c3)cs2)cc1	Pf growth 96h inconclusive
Cc1ccc(OCC(=O)NCCNC(=O)COc2ccc(C)cc2)cc1	Pf growth 96h inconclusive
Cc1ccccc1OCC(=O)Nc1ccc(C(=O)OCc2cc(=O)n3c(C)csc3n2)cc1	HCMV inh -87 (no result: SARS PLP yeast, Pf growth 48h, Pf growth 96h, HCV inh)
CCCN1CCN(C(=O)c2ccc(S(=O)(=O)N(C)c3ccccc3OC)cc2)CC1	none (no result: SARS PLP yeast, Pf growth 48h, Pf growth 96h, HCV inh, Sm TGR block)
CC(C)N1CCC(=NNC(=O)c2ccc(Br)o2)CC1	Pf growth 48h inconclusive
C#CCOCCOCCOCCNc1nc(N2CCN(C(=O)[C@H]([C@@H](C)CC)n3cc([C@@H](N)CO)nn3)CC2)nc(N2CCN(C(=O)[C@H](Cc3cc4ccccc4[nH]3)n3cc([C@@H](N)C(C)CC)nn3)CC2)n1 (stereo partly specified)	Pf growth 48h inconclusive, Pf growth 96h inconclusive, Sm TGR block inconclusive (no result: HCMV inh, HCV inh)
N#Cc1cc[n+](CC(=O)c2ccc(NC(=O)c3ccccc3)cc2)cc1	Pf growth 48h 4.1µM, Pf growth 96h 3.3µM
Cc1ncsc1CCOC(=O)C1C2CC3CC(C2)CC1C3 (stereo unspecified)	Pf growth 48h inconclusive, Pf growth 96h 13.1µM, HCMV inh inconclusive
COc1ccc(CCN(C)C(=O)c2cc(S(=O)(=O)N3CCCCCC3)ccc2OC)cc1OC	Pf growth 48h inconclusive, Pf growth 96h inconclusive, HCV inh inconclusive
Cc1c(NC(=O)CN2CCN(c3ccc([N+](=O)[O-])cc3)CC2)c(=O)n(-c2ccccc2)n1C	none
Cc1cc(C)n(-c2nc(N(c3ccccc3)c3ccccc3)nc(-n3nc(C)cc3C)n2)n1	Pf growth 48h 2.6µM, Pf growth 96h inconclusive, HCV inh 10µM (no result: HCMV inh)
COc1ccc(C2=NN(C(=O)CSc3nc4ccccc4s3)C(c3ccc(F)cc3)C2)cc1 (stereo unspecified)	Pf growth 48h inconclusive, Pf growth 96h inconclusive, HCMV inh inconclusive, HCV inh inconclusive
COc1ccc(NS(=O)(=O)c2cc(NC(=O)[C@@H](NC(=O)c3ccccc3)C(C)C)ccc2C)cc1	Pf growth 48h 9.3µM, Pf growth 96h 9.3µM, HCMV inh -87, HCV inh inconclusive
C#CCSc1nc(-c2cccs2)ccc1C#N	HCV inh 4.47µM
COC(=O)[C@@H]1CC(=O)N[C@@H]1c1ccc(OC(C)C)c(OC)c1	none (no result: SARS PLP yeast, Pf growth 48h, Pf growth 96h, HCV inh, Sm TGR block)
Cc1cc(C)cc(NC(=O)Nc2ccc3nc(N4CCN(C)CC4)cc(C)c3c2)c1	none (no result: SARS PLP yeast, Pf growth 48h, Pf growth 96h, HCV inh)
CCOC(=O)C1=C(C)N=C2SC(C)C(=O)N2C1c1ccccc1 (stereo unspecified)	Pf growth 48h inconclusive
CCOc1c2ccc(C(=O)NC3CCCc4ccccc43)cc2nn1C (stereo unspecified)	HCMV inh inconclusive, HCV inh inconclusive
CC1=C(CC(=O)NCC(=O)NCC(=O)O)c2cc(F)ccc2/C1=C/c1ccc(S(C)=O)cc1 (stereo unspecified)	none
Cn1c(=O)c2cc(S(=O)(=O)NC(C(=O)NC3CCCCC3)c3ccccc3)ccc2n(C)c1=O (stereo unspecified)	none (no result: Pf growth 48h)
CCN1CCN(S(=O)(=O)c2ccc(Cl)c(C(=O)N(C)CCOc3ccc(Cl)cc3)c2)CC1	Pf growth 48h inconclusive, Pf growth 96h inconclusive, HCMV inh inconclusive, HCV inh inconclusive
COC(=O)[C@@]12CCCN1[C@H](c1ccc(-c3cccc(Cl)c3)cc1)[C@H]1C(=O)N(C)C(=O)[C@H]12	Pf growth 48h 6.57µM, Pf growth 96h 13.1µM, HCV inh inconclusive
COC(=O)c1scc(-c2ccc(C)cc2)c1S(=O)(=O)Nc1cc(C)c(Cl)cc1OC	none (no result: SARS PLP yeast, Pf growth 48h, Pf growth 96h, HCV inh)
Cc1[nH]ncc1-c1ccccc1Cl	HCV inh inconclusive
CC1Cc2cc(-c3csc(NC(=O)Cc4ccccc4)n3)ccc2N1S(C)(=O)=O (stereo unspecified)	Pf growth 96h inconclusive, HCMV inh -97.7, HCV inh 0.708µM (no result: Pf growth 48h)
O=C1c2ccccc2C(=O)c2c1cccc2N1CCOCC1	HCV inh 22µM
N#Cc1cccnc1N1CCN(C(c2ccnc3ccccc23)c2nnnn2-c2ccc3c(c2)OCCO3)CC1 (stereo unspecified)	none (no result: SARS PLP yeast, Pf growth 48h, Pf growth 96h, HCV inh, Sm TGR block)
CCCc1cc(=O)oc2cc(C)c3c(C)coc3c12	HCV inh 10µM
O=C(Nc1ccon1)Nc1cccc(Cl)c1Cl	none
COc1cc(CN2CCN(Cc3ccc4cc(F)ccc4n3)CC2CCO)cc(OC)c1 (stereo unspecified)	Pf growth 96h inconclusive, Sm TGR block 40µM
Cc1cccc2c1N(CCCOc1ccc(C(C)(C)C)cc1)C(=O)C2=O	Pf growth 96h 9.28µM, HCV inh inconclusive (no result: Pf growth 48h, HCMV inh)
Cc1cccc(-n2ncc3c(NCc4ccco4)ncnc32)c1	HCV inh inconclusive, Sm TGR block 45µM
CCCn1c(SCc2nc(-c3ccc(OC)c(OC)c3)no2)nnc1-c1ccccc1	none (no result: SARS PLP yeast, Pf growth 48h, Pf growth 96h, HCV inh)
